The supplement of paper PMC6518042

system: Pectobacterium parmentieri SCC3193; assay: DuctApe activity index (growth/respiration on compound as sole nutrient source, blank-subtracted) (activity index (0-3)); higher = stronger utilization of the compound, active = 3 or more; details: nutrient role (plate category): carbon
Procedure: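 Biolog Phenotype Microarray plates PM1, PM2A (carbon), PM3 (nitrogen) and PM4 (phosphorus/sulfur) inoculated with P. parmentieri SCC3193 in M9-C minimal salts medium with Biolog dye A, and read in the OmniLog for 46 h. Each well was tested in triplicate and the experiment was run twice. DuctApe computed a blank-subtracted activity index (AV, 0-3) from the mean curves; growth is positive at AV >= 3 and negative at AV <= 2.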

**Q.** Which DuctApe activity index does the source give for `O=C(CO)[C@@H](O)[C@H](O)[C@@H](O)C(=O)O` [5-Keto-D-Gluconic acid] here?
**A.** 0 (inactive)

**Q.** `CC(=O)C(C)=O` [2,3-Butanedione] was tested. Which DuctApe activity index did it give?
**A.** 0 (inactive)

**Q.** With `OC[C@H]1O[C@H](OC[C@H]2OC(O)[C@H](O)[C@@H](O)[C@@H]2O)[C@H](O)[C@@H](O)[C@H]1O` (stereo partly drawn) [D-Melibiose] as the compound, how does the DuctApe activity index read?
**A.** 3 (active)

**Q.** With `OCC1(O)OC[C@H](O)[C@@H](O)[C@@H]1O` (stereo partly drawn) [L-Sorbose] as the compound, how does the DuctApe activity index read?
**A.** 0 (inactive)

**Q.** `OC[C@H]1O[C@@H](O[C@H]2[C@H](O)[C@@H](O)[C@@H](O)O[C@@H]2CO)[C@H](O)[C@@H](O)[C@H]1O` [a-D-Lactose] was tested. Which DuctApe activity index did it give?
**A.** 3 (active)

**Q.** Which DuctApe activity index does the source give for `OCC1(O)OC[C@@H](O)[C@H](O)[C@@H]1O` (stereo partly drawn) [D-Tagatose] here?
**A.** 0 (inactive)

**Q.** Which DuctApe activity index does the source give for `O=C(O)CC(O)C(=O)O` (racemic) [DL-Malic acid] here?
**A.** 3 (active)

**Q.** `NC(=O)CCC(=O)O` [Succinamic acid] was tested. Which DuctApe activity index did it give?
**A.** 3 (active)

**Q.** Which DuctApe activity index does the source give for `O=C(O)/C=C/C(=O)O` [Fumaric acid] here?
**A.** 3 (active)

**Q.** How did the DuctApe activity index turn out when `O[C@@H]1[C@@H](O)[C@@H](O)CO[C@H]1O` [L-Arabinose] was run?
**A.** 3 (active)

**Q.** For `OC[C@H]1O[C@H](OC[C@H]2O[C@H](O[C@]3(CO)O[C@H](CO)[C@@H](O)[C@@H]3O)[C@H](O)[C@@H](O)[C@@H]2O)[C@H](O)[C@@H](O)[C@H]1O` [D-Raffinose], which DuctApe activity index is on record?
**A.** 3 (active)

**Q.** For `O=P(O)(O)OC[C@H]1OC(O)(CO)[C@@H](O)[C@@H]1O` (stereo partly drawn) [D-Fructose-6-Phosphate], which DuctApe activity index is on record?
**A.** 3 (active)

**Q.** Which DuctApe activity index does the source give for `C[C@@H]1OC(O)[C@H](O)[C@H](O)[C@H]1O` (stereo partly drawn) [L-Rhamnose] here?
**A.** 3 (active)

**Q.** How did the DuctApe activity index turn out when `O[C@@H]1[C@H](O)[C@H](O)CO[C@H]1O` [D-Ribose] was run?
**A.** 3 (active)

**Q.** With `C[C@@H](O)[C@H](O)[C@H](O)[C@@H](O)C=O` [D-Fucose] as the compound, how does the DuctApe activity index read?
**A.** 0 (inactive)

**Q.** For `CC(=O)C(=O)O` [Pyruvic acid], which DuctApe activity index is on record?
**A.** 3 (active)

**Q.** Which DuctApe activity index does the source give for `O=C(CO)CO` [Dihydroxyacetone] here?
**A.** 1 (inactive)

same assay, conditions: nutrient role (plate category): nitrogen

**Q.** For `NC(=O)NC(N)=O` [Biuret], which DuctApe activity index is on record?
**A.** 0 (inactive)

**Q.** How did the DuctApe activity index turn out when `O=c1cc[nH]c(=O)[nH]1` [Uracil] was run?
**A.** 0 (inactive)

**Q.** Which DuctApe activity index does the source give for `NC(=O)NCCC[C@H](N)C(=O)O` [L-Citrulline] here?
**A.** 0 (inactive)

**Q.** How did the DuctApe activity index turn out when `NC(=O)C[C@@H](N)C(=O)O` [D-Asparagine] was run?
**A.** 1 (inactive)

**Q.** With `NCCc1c[nH]cn1` [Histamine] as the compound, how does the DuctApe activity index read?
**A.** 0 (inactive)
